# Measurements as given in PubChem BioAssay.
# Several values for one entry are separate records, joined by “and”; a condition that tells them apart may be missing. Equal values may be shown once. Activity calls are given as the source filed them.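 The calls were made as follows, unless noted: active = compounds whose cell count with miR-34 switched on is under 0.7 times the count with it off; inactive = the rest.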 Where a SMILES comes first, the peptide text is derived from it. The star is where a group is joined. Cbz = O=C(OCc1ccccc1)*
# Legend:
# [1] = viability loss with induced miR-34 in A549 – imaging, A549 dox-inducible miR-34, nuclei and caspase counts, primary screen (AID 1347080); settings: A549 miR-34 inducible, Hoechst nuclei count, 48 h
# [2] = compounds altering circadian rhythm period length – cell-based, LOPAC library, luminescence reporter (AID 2774; call rule not given here;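 also: values are relative to mean of DMSO wells on each plate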); settings: circadian reporter cells, at 7 µM, actives lie on both sides
# [3] = test system: Hepatitis C virus NS3 helicase; test: blockers of NS3h binding to ssDNA – biochemical, fluorescence polarization, LOPAC1280 library, primary screen (AID 687035; in the data active = inhibition above about 37%); settings: Purified HCV NS3 helicase, Cy5-dT15 ssDNA binding fluorescence polarization; stronger effect = higher value; concentration not given here
# [4] = compounds altering Cy5-DNA-NS3h complex signal – biochemical, LOPAC1280, artefact control for HCV NS3 helicase inhibitor project (AID 687037; call rule not given here); settings: Cy5-DNA-NS3h complex fluorescence interference counterscreen
# [5] = chitosan synthesis blockers in C. neoformans – flow cytometry, Cibacron Brilliant Red staining (AID 1347148; call rule not given here;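 also: compound exposure lasted three days at 37 degrees C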); settings: Cryptococcus neoformans chitosan, stronger effect = lower value; at 10 µM unless noted
# [6] = blockers of cellular phospholipid synthesis – cell-based, LOPAC library, screen 4, primary screen (AID 1347384; call rule not given here); settings: animal cells, phospholipid biosynthesis inhibition screen; at 10 µM
# [7] = galactose survival enhancers in mitochondrial complex I cybrids – cell-based, galactose medium, ATP luminescence, primary screen (AID 1645843;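 active = z-score of at least 1.8 in each of two replicates, scored against plate mean and spread of sample wells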;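 also: positive z means more ATP and so rescue of galactose-driven cybrid death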); settings: complex I mutant cybrid cells, 72 h, stronger effect = higher value
# [8] = MELAS cybrid and Rieske KO viability enhancers – cell-based, MELAS cybrids, Rieske KO mouse fibroblasts, CellTiter-Glo, primary screen (AID 1508586;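 active = mean z-score across replicates of 1.96 or higher in either the MELAS or the Rieske mutant cell line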;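 also: z relative to plate mean and SD of compound and empty wells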); settings: low glucose
# [9] = compounds altering viability of human ES cells (AID 493140; call rule not given here;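 also: cells exposed to compounds for four days before counting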); settings: human embryonic stem cell survival screen; stronger effect = higher value
# [10] = P. berghei load reduction in hepatocytes – cell-based, HepG2, luciferase luminescence, HepG2 viability, primary screen (AID 624349; in the data active = parasite load remaining mostly below about 12%, no sharp cut-off; inactive = mostly above about 10%;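 also: 100% = mean of DMSO negative control wells on the same plate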); settings: P. berghei liver stage in HepG2, luciferase luminescence, concentration not given here; parasite load remaining: stronger effect = lower value; viability: measured here: HepG2 viability without parasites
# [11] = stronger effect = lower value, cell number ratio, induced over uninduced
# [12] = measured here: relative caspase fold change +Dox/-Dox
# [13] = measured here: total cells with miR-34 induction, stronger effect = lower value
# [14] = measured here: total cells without miR-34 induction
# [15] = MELAS cybrid survival, CellTiter-Glo 48 h, stronger effect = higher value
# [16] = Rieske KO mouse fibroblast survival, CellTiter-Glo 72 h
smiles,measurement,setting,value
CCCCC/C=C\C/C=C\C/C=C\CCCCCCC(=O)OC,fold change,[1]; [11],1.11 (inactive)
same,fold change,[1]; [12],0.903
same,cell count,[1]; [13],6440
same,cell count,[1]; [14],5790
Cc1nnsc1C(=O)Nc1ccc(-n2nc(C(F)(F)F)cc2C(F)(F)F)cc1,fold change,[1]; [11],1.08 (inactive)
same,fold change,[1]; [12],1.08
same,cell count,[1]; [13],5850
same,cell count,[1]; [14],5430
CCCCC[C@H](O)/C=C/[C@@H]1[C@@H](C/C=C\CCCC(=O)NC(CO)CO)[C@@H](O)C[C@H]1O,fold change,[1]; [11],1.01 (inactive)
same,fold change,[1]; [12],1.3
same,cell count,[1]; [13],6050
same,cell count,[1]; [14],5980
O=c1[nH]c2cc(C(F)(F)F)ccc2n1-c1cc(C(F)(F)F)ccc1O,period change,[2],-0.3 h (inactive)
same,inhibition,[3],-6% (inactive)
same,fluorescence ratio (interference),[4],0.9 (inactive)
same,fold change,[1]; [11],0.996 (inactive) and 0.985 (inactive)
same,fold change,[1]; [12],0.925 and 0.952
same,cell count,[1]; [13],9130 and 5130
same,cell count,[1]; [14],9180 and 5210
same,fold fluorescence,[5],3.32 [at 138 µM] (inactive)
same,outcome,[6],inactive
same,z-score,[7],0.585 (inactive)
NC(=S)NCCC[C@H](N)C(=O)O,fold change,[1]; [11],0.92 (inactive) and 1.03 (inactive)
same,fold change,[1]; [12],1.34 and 0.799
same,cell count,[1]; [13],5590 and 6220
same,cell count,[1]; [14],6080 and 6060
same,fold fluorescence,[5],2.92 [at 261.4 µM] (inactive)
CCCCN=C(N)NO,fold change,[1]; [11],1.06 (inactive)
same,fold change,[1]; [12],1.14
same,cell count,[1]; [13],6280
same,cell count,[1]; [14],5930
CCN(CC)CCCCCCCCOC(=O)c1cc(OC)c(OC)c(OC)c1,period change,[2],-0.085 h (inactive)
same,inhibition,[3],-4% (inactive)
same,fluorescence ratio (interference),[4],0.9 (inactive)
same,fold change,[1]; [11],1.02 (inactive) and 0.949 (inactive)
same,fold change,[1]; [12],0.695 and 1.09
same,cell count,[1]; [13],8240 and 4880
same,cell count,[1]; [14],8090 and 5140
same,fold fluorescence,[5],8.07 [at 126.4 µM] (inactive)
same,outcome,[6],inactive
same,z-score,[7],-0.285 (inactive)
CCCCC/C=C\C=C\CCCCCCCCC(=O)O,fold change,[1]; [11],1.07 (inactive)
same,fold change,[1]; [12],1.02
same,cell count,[1]; [13],5840
same,cell count,[1]; [14],5480
CCCCC/C=C\C/C=C\C/C=C\C/C=C\CCCC(=O)Oc1ccc2ccc(=O)oc2c1,fold change,[1]; [11],0.939 (inactive)
same,fold change,[1]; [12],0.946
same,cell count,[1]; [13],5890
same,cell count,[1]; [14],6270
CC(C)[C@H](NC(=O)OCc1ccccc1)C(=O)N[C@H](C=O)Cc1ccccc1 (Cbz-Val-Phe-aldehyde),period change,[2],-0.095 h (inactive)
same,inhibition,[3],1% (inactive)
same,fluorescence ratio (interference),[4],1.1 (inactive)
same,fold change,[1]; [11],1.08 (inactive) and 0.959 (inactive)
same,fold change,[1]; [12],1.1 and 1.17
same,cell count,[1]; [13],9200 and 4810
same,cell count,[1]; [14],8520 and 5010
same,fold fluorescence,[5],5.31 [at 130.7 µM] (inactive)
same,outcome,[6],inactive
same,z-score,[7],0.52 (inactive)
CC(=O)OCOC(=O)CN(CC(=O)OCOC(C)=O)c1ccccc1OCCOc1ccccc1N(CC(=O)OCOC(C)=O)CC(=O)OCOC(C)=O,fold change,[1]; [11],1.04 (inactive) and 0.871 (inactive)
same,fold change,[1]; [12],1.07 and 0.533
same,cell count,[1]; [13],2560 and 5870
same,cell count,[1]; [14],2460 and 6740
same,fold fluorescence,[5],5.04 [at 65.4 µM] (inactive)
same,z-score,[8]; [15],-0.31 (inactive)
same,z-score,[8]; [16],0.894
O=C1OC2(c3ccc(O)cc3Oc3cc(Oc4ccc(O)cc4)ccc32)c2ccccc21 (stereo unspecified),fold change,[1]; [11],0.956 (inactive)
same,fold change,[1]; [12],1.49
same,cell count,[1]; [13],6230
same,cell count,[1]; [14],6520
CC(=O)N[C@@H](CSC/C=C(\C)CC/C=C(\C)CC/C=C(\C)CCC=C(C)C)C(=O)O,survival,[9],106 (inactive)
same,fold change,[1]; [11],0.941 (inactive) and 0.949 (inactive)
same,fold change,[1]; [12],1.39 and 0.928
same,cell count,[1]; [13],6090 and 5570
same,cell count,[1]; [14],6470 and 5860
same,fold fluorescence,[5],5.22 (inactive)
NC(=Nc1ccccc1)NC(=O)c1nc(Cl)c(N)nc1N,period change,[2],-0.435 h (inactive)
same,parasite load remaining,[10],58.8% (inactive)
same,viability,[10],98%
same,inhibition,[3],-2% (inactive)
same,fluorescence ratio (interference),[4],1 (inactive)
same,fold change,[1]; [11],1.04 (inactive) and 0.937 (inactive) and 0.841 (inactive)
same,fold change,[1]; [12],1.01 and 1.25 and 1.03
same,cell count,[1]; [13],5840 and 3000 and 8780
same,cell count,[1]; [14],5620 and 3200 and 10400
same,fold fluorescence,[5],5.89 [at 163.5 µM] (inactive)
same,outcome,[6],inactive
same,z-score,[8]; [15],1.28 (inactive)
same,z-score,[8]; [16],0.859
same,z-score,[7],-0.925 (inactive) and 0.595 (inactive)
CCCCCCCCCCCC(=O)O,fold change,[1]; [11],1.01 (inactive)
same,fold change,[1]; [12],1.12
same,cell count,[1]; [13],5910
same,cell count,[1]; [14],5870
CCCCC[C@H](O)/C=C/C1=C(CCCCCCC(=O)O)C(=O)CC1,survival,[9],68.1 (inactive)
same,fold change,[1]; [11],0.976 (inactive) and 0.956 (inactive)
same,fold change,[1]; [12],1.34 and 1.33
same,cell count,[1]; [13],6120 and 6210
same,cell count,[1]; [14],6270 and 6500
same,fold fluorescence,[5],3.81 (inactive)
CCCCCCCCCCCCC/C=C/[C@@H](O)[C@H](CO)NC(=O)CCCCCCC,survival,[9],77.3 (inactive)
same,fold change,[1]; [11],0.885 (inactive) and 1 (inactive)
same,fold change,[1]; [12],2.05 and 0.909
same,cell count,[1]; [13],5260 and 5480
same,cell count,[1]; [14],5940 and 5480
same,fold fluorescence,[5],4.66 (inactive)
CC12C(=O)OC(=O)C1(C)C1CCC2O1 (stereo unspecified),period change,[2],-0.375 h (inactive)
same,survival,[9],0 (inactive)
same,inhibition,[3],0% (inactive)
same,fluorescence ratio (interference),[4],1 (inactive)
same,fold change,[1]; [11],1.31 (inactive) and 0.948 (inactive)
same,fold change,[1]; [12],1.51 and 0.943
same,cell count,[1]; [13],607 and 462
same,cell count,[1]; [14],465 and 488
same,fold fluorescence,[5],5.03 [at 254.8 µM] (inactive)
same,outcome,[6],inactive
same,z-score,[7],-1.43 (inactive)
CC(C)CCOc1ccc(NC(=S)Nc2ccc(OCCC(C)C)cc2)cc1,fold change,[1]; [11],0.881 (inactive)
same,fold change,[1]; [12],0.401
same,cell count,[1]; [13],4560
same,cell count,[1]; [14],5170
